Experiment [1] is described as follows: qHTS assay for small molecule agonists of the p53 signaling pathway (AID 651631; calls by dose curve; also: nearly all actives have a fitted effect of over 15% in size; also: potency is read from the fitted curve at half-maximal effect). Summed up: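 Beta-lactamase reporter activity under p53 response elements was quantified in HCT-116 cells by FRET fluorescence, following 16 h incubation with test compounds at 37 °C and 2 h substrate development at room temperature.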
The nature of experiment [2]: qHTS assay for small molecules that induce genotoxicity in human embryonic kidney cells expressing luciferase-tagged ATAD5 (AID 651632). Also: % is scaled to controls: 0 for no effect and ±100 for the full control effect; nearly all actives have a fitted effect of over 15% in size. Summed up: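 DMSO vehicle served as the control. HEK293T reporter cells, 16 hr at 37C, then 30 min Amplite at room temperature; ATAD5 induction is measured as luciferase activity.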
Experiment [3] is described as follows: qHTS assay for small molecule agonists of the p53 signaling pathway - cell viability (AID 651633; calls by dose curve; also: nearly all actives have a fitted effect of over 30% in size; also: potency is read from the fitted curve at half-maximal effect). Summed up:
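p53RE-bla cells were treated with compound for 16 hours at 37 C. Cytotoxicity was then measured as CellTiter-Glo luminescence after 30 min at room temperature.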

Experiment [4] is described as follows: qHTS assay for small molecules that induce genotoxicity in human embryonic kidney cells expressing luciferase-tagged ATAD5 - cell viability (AID 651634; calls by dose curve; also: nearly all actives have a fitted effect of over 25% in size; also: potency is read from the fitted curve at half-maximal effect). Summed up:
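Here HEK293T cells with the ATAD5 luciferase reporter are incubated with test compounds for 15.5 hr, and cytotoxicity is then gauged by measuring protease activity in live cells using fluorescence.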

Experiment [5] in a line: qHTS assay for small molecule disruptors of the mitochondrial membrane potential - cell viability (AID 720634; calls by dose curve; also: nearly all actives have a fitted effect of over 20% in size; also: potency is read from the fitted curve at half-maximal effect). In short, it runs like this: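 Viability of HepG2 cells is scored from ATP content by luminescence; cells are exposed to compound for 1 hr at 37 C and 5% CO2, then dosed with m-MPI dye before the CellTiter-Glo reagent.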
Experiment [6] can be described thus: qHTS assay for small molecule disruptors of the mitochondrial membrane potential (AID 720635). Also: potency is read from the fitted curve at half-maximal effect. Summed up: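 HepG2 cells exposed to compound 1 hr at 37C, then Mito-MPS dye 30 min. Ratio read of aggregate (540/590 nm) versus monomer (490/535 nm) fluorescence.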
A short description of experiment [7]: qHTS assay to test for compound auto fluorescence at 590 nm (red) in HepG2 cells (AID 720674). Also: % is scaled to controls: 0 for no effect and ±100 for the full control effect. In short, it runs like this: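 Seeding: 2,000 HepG2 cells/well, MEM/10% FBS, overnight 37 C. Dosing: compound vs DMSO. Incubation: 1 hr, 37 C, 5% CO2. Read: fluorescence 540 ex/590 em, Rose Bengal sodium as red reference.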
Experiment [8] is described as follows: qHTS assay to test for compound auto fluorescence at 535 nm (green) in HepG2 cells (AID 720675). Also: % is scaled to controls: 0 for no effect and ±100 for the full control effect.
Experiment [9] can be described thus: qHTS assay to test for compound auto fluorescence at 460 nm (blue) in HEK293 cells (AID 720678). Also: % is scaled to controls: 0 for no effect and ±100 for the full control effect. In short, it runs like this: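 Measured: blue fluorescence (Ex 405/Em 460 nm) of compound-treated HEK293 cells, incubated overnight at 37C with 5% CO2 and scaled to triamterene equivalents.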
Experiment [10] is described as follows: qHTS assay to test for compound auto fluorescence at 590 nm (red) in HEK293 cells (AID 720679). Also: % is scaled to controls: 0 for no effect and ±100 for the full control effect. Summed up:
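Using HEK293 cells at 2,000 per well, the screen added 23 nL of each compound after cell attachment and incubated overnight (37C, 5% CO2). The plate reader then captured red-label fluorescence, Ex/Em 540/590nm.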

A short description of experiment [11]: qHTS assay to test for compound auto fluorescence at 535 nm (green) in HEK293 cells (AID 720680). Also: % is scaled to controls: 0 for no effect and ±100 for the full control effect.
The nature of experiment [12]: qHTS assay to test for compound auto fluorescence at 460 nm (blue) in HEK293 cell free culture (AID 720681). Also: % is scaled to controls: 0 for no effect and ±100 for the full control effect. In short, it runs like this:
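Compounds were added to cell-free DMEM with 10% FBS and fluorescence read directly. The blue channel used 405 nm excitation and 460 nm emission, with triamterene as the reference fluorophore.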

Experiment [13] can be described thus: qHTS assay to test for compound auto fluorescence at 535 nm (green) in HEK293 cell free culture (AID 720682). Also: % is scaled to controls: 0 for no effect and ±100 for the full control effect. In short, it runs like this:
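Each library compound, or DMSO control, is added by pintool to medium alone, comprising DMEM and 10% FBS. Emission at 535 nm following 485 nm excitation is quantified against fluorescein.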

The nature of experiment [14]: qHTS assay to test for compound auto fluorescence at 590 nm (red) in HEK293 cell free culture (AID 720683). Also: % is scaled to controls: 0 for no effect and ±100 for the full control effect. In short, it runs like this: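 Cell-free wells of DMEM with 10% FBS received compound, and intrinsic fluorescence was read at excitation/emission 540/590 nm. Values expressed as equivalence to Rose Bengal sodium.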
Experiment [15] in a line: qHTS assay to test for compound auto fluorescence at 590 nm (red) in HepG2 cell free culture (AID 720684). Also: % is scaled to controls: 0 for no effect and ±100 for the full control effect. In short, it runs like this: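 Rose Bengal sodium served as the reference for red signal. Test compounds were dispensed into serum-containing MEM (10% FBS) without cells, and plates were read at 540/590 nm.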
A short description of experiment [16]: qHTS assay to test for compound auto fluorescence at 460 nm (blue) in HepG2 cell free culture (AID 720685). Also: % is scaled to controls: 0 for no effect and ±100 for the full control effect. Summed up:
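Cell-free plates of MEM plus 10% FBS received 23 nL compound or DMSO vehicle; blue-channel (405/460 nm) intensity scored against triamterene as reference fluorophore.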

A short description of experiment [17]: qHTS assay to test for compound auto fluorescence at 535 nm (green) in HepG2 cell free culture (AID 720686). Also: % is scaled to controls: 0 for no effect and ±100 for the full control effect.
A short description of experiment [18]: qHTS assay to test for compound auto fluorescence at 460 nm (blue) in HepG2 cells (AID 720687). Also: % is scaled to controls: 0 for no effect and ±100 for the full control effect. In short, it runs like this: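 HepG2 cells in MEM with 10% FBS, attached overnight at 37 C, were exposed to compound or DMSO for 1 hr at 37 C, 5% CO2. Blue fluorescence was read at 405/460 nm, with triamterene as reference fluorophore.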
The target of experiment [19] is Glucocorticoid receptor (Homo sapiens) (UniProt P04150). The experiment can be described thus: qHTS assay to identify small molecule agonists of the glucocorticoid receptor (GR) signaling pathway (AID 720691; active = well fitted activation curve with a large enough effect in the signal ratio in the repeat runs, not every such curve was filed as active; the % refers to the signal ratio; also: % is scaled to controls: 0 for no effect and ±100 for the full control effect). In short, it runs like this: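 Compounds in DMSO, alongside positive controls, were added to GR-bla HeLa reporter cells and incubated 18 h at 37 C; GRE-driven beta-lactamase was detected by fluorescence after 2 h with FRET substrate at room temperature.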

The target is the same in experiment [20]. The experiment is described as follows: qHTS assay to identify small molecule antagonists of the glucocorticoid receptor (GR) signaling pathway (AID 720692; active = well fitted inhibition curve with a large enough effect in the signal ratio in the repeat runs, not every such curve was filed as active; the % refers to the signal ratio; also: potency is read from the fitted curve at half-maximal effect). Summed up:
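In a 1536-well cell format, compounds were added 4 h after seeding GR-bla HeLa cells, together with dexamethasone at 5 nM final; reporter activity was measured by FRET-substrate fluorescence following 18 h at 37 C.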

“And” between values parts separate entries of the source, which are not always exact repeats. Equal values may be shown once. Records with an inconclusive call do not appear. The source made the active and inactive calls. Unless noted, calls follow the shape of the dose curve; as a rule, active = well fitted curve in the direction sought with a large enough effect in the repeat runs; inconclusive = weak or mixed curves; inactive = no such curve, though single readings can be large; an effect the other way counts as inactive or inconclusive.

Sequence of Glucocorticoid receptor (Homo sapiens) (P04150 whole entry, looked up): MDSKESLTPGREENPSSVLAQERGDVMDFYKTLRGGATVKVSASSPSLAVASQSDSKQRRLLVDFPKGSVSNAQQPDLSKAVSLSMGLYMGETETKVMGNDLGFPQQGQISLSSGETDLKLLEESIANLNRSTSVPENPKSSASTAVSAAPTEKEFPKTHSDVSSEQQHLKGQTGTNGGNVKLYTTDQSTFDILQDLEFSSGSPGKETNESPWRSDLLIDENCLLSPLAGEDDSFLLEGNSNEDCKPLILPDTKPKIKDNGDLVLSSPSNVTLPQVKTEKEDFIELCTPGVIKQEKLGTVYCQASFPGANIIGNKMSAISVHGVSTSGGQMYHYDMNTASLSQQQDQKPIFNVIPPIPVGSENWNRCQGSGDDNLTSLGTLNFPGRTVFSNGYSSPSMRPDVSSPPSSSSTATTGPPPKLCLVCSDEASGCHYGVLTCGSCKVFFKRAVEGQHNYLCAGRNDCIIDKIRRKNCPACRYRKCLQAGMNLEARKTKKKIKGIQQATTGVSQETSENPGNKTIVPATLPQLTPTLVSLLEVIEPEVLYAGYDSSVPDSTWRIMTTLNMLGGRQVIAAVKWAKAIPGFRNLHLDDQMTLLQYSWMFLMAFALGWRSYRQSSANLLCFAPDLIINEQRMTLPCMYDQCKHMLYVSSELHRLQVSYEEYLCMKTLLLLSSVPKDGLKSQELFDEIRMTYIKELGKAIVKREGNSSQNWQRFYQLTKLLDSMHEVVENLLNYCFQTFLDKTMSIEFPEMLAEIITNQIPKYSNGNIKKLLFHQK

Consider `CCCCCCCCCCCCCCCC[n+]1ccccc1`, for which the Potency in [1] was 26.6 µM (active) and 71.7 µM (active); in [3], 67.6 µM (active) [middle of 4 runs]; in experiment [4] it was 63.9 µM (active) and 48.6 µM (active); in experiment [5] it was 63.9 µM (active) and 60.3 µM (active); in [6], 24.3 µM (active) [middle of 4 runs]. Besides, the Potency result in experiment [2], in experiment [9], in experiment [12], in experiment [16] and in experiment [18] was “inactive” in each case. In addition, the outcome in experiment [7], in [8], in experiment [10], in [11], in experiment [13] and in experiment [14] was inactive. In addition, the molecule was classed as inactive in experiment [15] and in [17].
In the case of `CCOC(=O)OC1=C(c2cc(C)ccc2C)C(=O)NC12CCC(OC)CC2` (configuration not stated), the Potency in [1] is 68.5 µM (active); in experiment [5] it was 10.9 µM (active); in experiment [6], 21.7 µM (active). The Potency result in experiment [2], in experiment [3], in [4], in experiment [9], in experiment [12] and in experiment [16] was “inactive” in each case. Besides, the Potency result in experiment [18] is “inactive”. The outcome in [7], in experiment [8], in experiment [10], in experiment [11], in experiment [13] and in experiment [14] was inactive. Moreover, the result in experiment [15] and in [17] was inactive.
In the case of `FC(Cl)(Cl)Cl`, the Potency result in experiment [1], in experiment [2], in [3], in experiment [4], in experiment [5] and in experiment [9] was “inactive” each time. In addition, the Potency entry in [12], in experiment [18] and in experiment [19] was “inactive” each time. Also, the outcome in [7], in experiment [8], in experiment [10], in [11], in experiment [13] and in [14] was inactive. For the same molecule, the molecule was called inactive in experiment [15] and in experiment [17].
For `CCN`, the Potency entry in experiment [1], in experiment [2], in experiment [3], in [4], in experiment [5] and in experiment [6] was “inactive” throughout. Besides, the Potency entry in [9], in experiment [12] and in experiment [18] was “inactive” in each case. Also, the outcome in experiment [7], in experiment [8], in experiment [10], in experiment [11], in [13] and in [14] was inactive. Besides, the call in [17] was inactive.
In the case of `FC(F)(F)c1cccc(C2=CCN(CCc3ccc4ccccc4c3)CC2)c1`, the Potency result in experiment [1], in experiment [2], in [3], in [4], in experiment [5] and in experiment [9] was “inactive” throughout. The Potency entry in experiment [12], in [16] and in experiment [18] was “inactive” throughout. In addition, the outcome in [7], in [8], in [10], in [11], in experiment [13] and in [14] was inactive. Moreover, the outcome in experiment [15] and in experiment [17] was inactive.
In the case of `CCCN(CC)CC1COC2(CCC(C(C)(C)C)CC2)O1` (configuration not stated), the Potency entry in experiment [1], in experiment [2], in experiment [3], in experiment [4], in experiment [5] and in experiment [9] was “inactive” throughout. Also, the Potency result in [12], in experiment [16], in [18] and in experiment [19] was “inactive” throughout. For the same molecule, the molecule was classed as inactive in experiment [7], in experiment [8], in [10], in experiment [11], in experiment [13] and in experiment [14]. For the same molecule, the result in experiment [17] was inactive.
As to `O=C(CCl)C(Cl)Cl`, the Potency is 13.8 µM (active) in experiment [1]; 55 µM (active) in [4]; 49 µM (active) in experiment [5]; 61.7 µM (active) in experiment [6]; 35 µM (active) in experiment [20]. The Potency result in experiment [2], in experiment [3], in [9], in experiment [12], in experiment [16] and in [18] was “inactive” in each case. For the same molecule, the call in experiment [7], in [8], in [10], in experiment [11], in experiment [13] and in experiment [14] was inactive. Besides, the result in experiment [15] and in [17] was inactive.

These data come from PubChem BioAssay (Tox21).
